Records with an inconclusive call do not appear. Where a call stands in place of a potency, no number is given. Calls of active or inactive are those of the source. The call rests on the fitted dose curve; in most records, active means well fitted cell-killing curve with a large enough effect; inconclusive means small, poorly fitted or top-dose-only effect; inactive means flat fitted curve, though single readings scatter.
Potency means the concentration at half of the fitted maximal effect.

This test in a line: Cell Viability - LYMP2-018 (AID 985).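 Further: compound exposure lasted 24 hr at 37 °C; nearly all actives have a fitted effect of over 50% in size.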 To be noted: LYMP2-018 lymphoblastoid cells, viability (qHTS); series mostly up to 92.2 µM. The text has this:
NIH Chemical Genomics Center [NCGC]
NIH Molecular Libraries Screening Centers Network [MLSCN]
National Institutes of Environmental Health Sciences [NIEHS]
National Toxicology Program [NTP]
We have developed a 1536-well cell-based assay for quantitative high throughput screening (qHTS) against a number of cell lines to determine in vitro cytotoxicity of small molecules. This particular assay uses a human lymphoblastoid cell line (LYMP2-018) purchased from Coriell Institute for Medical Research.
NCGC Assay Protocol Summary:
The CellTiter-Glo luminescent cell viability assay (Promega) is a homogeneous method to measure the number of viable cells in culture. The end point readout of this assay is based on quantitation of intracellular ATP, an indicator of metabolic activity, using the luciferase reaction. Luciferase catalyzes the oxidation of beetle Luciferin to oxyluciferin and light in the presence of ATP. The luminescent signal is proportional to amount of ATP present.
Using the CellTiter-Glo luminescent cell viability assay, the amount of cellular ATP was measured in the lymphoblastoid cell line with complete culture medium following compound treatment for 24 hours. The assay was performed in opaque white Kalypsys 1536-well plates. In the screen, tetraoctylammonium bromide was used as positive control. Library compounds were measured for their ability to cause acute toxicity in the cell line, as reflected by a decrease in intracellular ATP levels, in a concentration-dependent manner. […] AC50 values were determined from concentration-response data modeled with the standard Hill equation.
qHTS protocol for CellTiter Glo lymphoblastoid cellular assay
[Step] [Parameter] [Value] [Description]
1. Reagent; 5 uL; 2500 lymphoblastoid cells/well
2. Time; 5 hr; 37 C incubation
4. Controls; 23 nL; Tetraoctylammonium bromide 6.4pM to 92 uM
5. Time; 24 hr; 37 C incubation
6. Reagent; 5 uL; CellTiter Glo reagent
7. Time; 30 min; Room Temperature
8. Detection; Luminescence; Viewlux plate reader
Keywords: cell viability, cytotoxicity, lymphoblastoid cell line, luminescence, NTPHTS, NTPHTS_NCGC, NIEHS, DSSTox, MLSMR, MLSCN, NIH Roadmap, qHTS, NCGC
In general terms: In qHTS, concentration-response curves come from the screen itself.
`CCC(C)Nc1ccc(NC(C)CC)cc1` (stereo unspecified): the Potency was 3.16 µM (active).

On to `O=C(/C=C/c1ccc(O)c(O)c1)OC1C[C@](O)(C(=O)O)C[C@@H](O)[C@H]1O` (stereo partly specified), for which the Potency result is “inactive”.

Consider `C=CC(=O)OCCOCCOC(=O)C=C`, for which the Potency was 15.8 µM (active).

For the compound `CCCCCC/C(C=O)=C\c1ccccc1`, the Potency entry was “inactive”.

As to `CN1[C@H]2CC(OC(=O)[C@H](CO)c3ccccc3)C[C@H]1[C@H]1O[C@H]12` (stereo partly specified), the Potency entry is “inactive”.

For the compound `O=C=Nc1ccc(Cc2ccc(N=C=O)cc2)cc1`, the Potency result is “inactive”.

In the case of `Cc1cc(Nc2ccc(O)cc2)ccc1N`, the Potency was 39.8 µM (active).

For the compound `O=[N+]([O-])c1cc([N+](=O)[O-])c2ccc(S(=O)(=O)O)cc2c1O`, the Potency entry was “inactive”.

`c1ccc2c(c1)-c1cccc3c1c-2cc1ccccc13`: the Potency result is “inactive”.

`Nc1ccc2cc3ccccc3cc2c1`: the Potency entry was “inactive”.

For `CC(=O)Nc1ccc(C(=O)CCl)cc1`, the Potency is 7.94 µM (active).

On to `Cc1cc(O)c(C(C)(C)C)cc1Sc1cc(C(C)(C)C)c(O)cc1C`, for which the Potency is 50.1 µM (active).

Consider `O=C1OC(O)C(C(Cl)Cl)=C1Cl` (stereo unspecified), for which the Potency is 25.1 µM (active).

Turning to `CN(C)c1ccc(C2(c3ccc(N(C)C)cc3)OC(=O)c3cc(N(C)C)ccc32)cc1`, the Potency result is “inactive”.

For the compound `O=C(OCC(COC(=O)c1ccccc1)(COC(=O)c1ccccc1)COC(=O)c1ccccc1)c1ccccc1`, the Potency result is “inactive”.

On to `CCCCCCCC[N+](CCCCCCCC)(CCCCCCCC)CCCCCCCC`, for which the Potency was 5.01 µM (active).

Turning to `C=C(C)c1ccccc1`, the Potency entry is “inactive”.

Turning to `CNc1ccc(O)cc1`, the Potency was 5.01 µM (active).

Consider `c1ccc2c(c1)ccc1cc3c(ccc4ccccc43)cc12`, for which the Potency result was “inactive”.

Consider `O=Cc1ccc(Cl)c(Cl)c1`, for which the Potency result was “inactive”.

`Cc1cccc(O)c1C`: the Potency result was “inactive”.

Values taken from PubChem BioAssay (NCATS).
